Results reported in PubChem BioAssay (NCI).
Compounds without any hit were thinned out: in the full panel of roughly 79,000, 15% have a hit. No stated cut-off is given here; in the data, active means growth inhibition above about 70%; inactive means the rest.

Tests used:
[1] = NCI Yeast Anticancer Drug Screen. Data for the rad50 strain (AID 155);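 further: 0% = growth of vehicle-only cultures of the same strain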; conditions: S. cerevisiae rad50 strain growth inhibition; at 50.0 µM; active compounds read high
How it was run: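 Vehicle-treated cultures provide the reference for the growth inhibition reported for compound-exposed, repair-deficient yeast.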

[2] = NCI Yeast Anticancer Drug Screen. Data for the mec2-1 strain (AID 157); conditions: S. cerevisiae mec2-1 strain, at 50.0 µM, active compounds read high
How it was run: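 Compounds were applied to mec2-1 yeast cells. Their growth was then compared with that of vehicle-treated cultures to give growth inhibition.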

[3] = NCI Yeast Anticancer Drug Screen. Data for the sgs1 mgt1 strain (AID 161);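 further: 0% = growth of cultures given vehicle only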; conditions: S. cerevisiae sgs1 mgt1 strain, at 50.0 µM, active compounds read high
How it was run: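 Percent growth inhibition was derived by comparing compound-exposed mutant yeast with vehicle-exposed cultures. The strain carries alterations in DNA damage repair.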

[4] = NCI Yeast Anticancer Drug Screen. Data for the cln2 rad14 strain (AID 165);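 further: 0% = growth equal to vehicle treated cultures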; conditions: S. cerevisiae cln2 rad14 strain, at 50.0 µM, active compounds read high
How it was run: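 Strain: cln2 rad14 yeast, altered in cell cycle control and DNA damage repair. Read-out: growth inhibition vs vehicle.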

[5] = NCI Yeast Anticancer Drug Screen. Data for the bub3 strain (AID 167); conditions: S. cerevisiae bub3 mutant strain, at 50.0 µM, active compounds read high
How it was run: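 Mutant yeast screening strain plus compound; vehicle-treated cultures serve as the 0% inhibition reference.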

[6] = NCI Yeast Anticancer Drug Screen. Data for the mlh1 rad18 strain (AID 175); conditions: S. cerevisiae mlh1 rad18 strain growth inhibition; at 50.0 µM; active compounds read high
How it was run: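 A repair-deficient yeast strain is exposed to test compound, and growth is scored relative to vehicle-treated controls.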

Measured: growth inhibition

COc1ccc(-c2nc3ccccc3[nH]2)cc1
inactive: [1] 16.4% | [2] -2.7% | [3] 1.7% | [4] -4% | [5] -21.5% | [6] -3.1%

CCOc1ccc(OCC)c(NC(C)=O)c1
inactive: [1] -1.95% | [2] 4.05% | [3] 3.95% | [4] 5.5% | [5] 13.8% | [6] -3.6%

C/C(=C\C(C)(C)c1ccccc1)c1ccccc1
inactive: [1] -14.9% | [2] -31.6% | [3] -3.75% | [4] -8.35% | [5] 9.2% | [6] -25.1%

CCC(=O)COC(C)=O
inactive: [1] -3.75% | [2] -22% | [3] -6.05% | [4] -2.35% | [5] -3.75% | [6] 0.95%

O=C(O)c1cc(N=Nc2ccc([N+](=O)[O-])cc2S(=O)(=O)O)ccc1O
inactive: [1] -6% | [2] -2.35% | [3] 24.3% | [4] 16.1% | [5] -19.8% | [6] -9.75%

N#CCC(=O)c1ccc(N)cc1
inactive: [1] 16.1% | [2] -19.6% | [3] 2.2% | [4] 13.9% | [5] -11% | [6] 13.4%

Cc1cc(-c2ccc([NH2+][B-](F)(F)F)c(C)c2)ccc1[NH2+][B-](F)(F)F
inactive: [1] -9.15% | [2] -3.15% | [3] -11.6% | [4] -58.6% | [5] 3.45% | [6] -11.2%

CCS(=O)(=O)C(S(C)(=O)=O)S(=O)(=O)C(C)C (stereo unspecified)
inactive: [1] -1.65% | [2] 31.6% | [3] 8.45% | [4] -9.15% | [5] 26.8% | [6] 14%

Cc1cc(C)c(S(=O)(=O)Nc2ccccc2F)c(C)c1
inactive: [1] 40.1% | [2] 30.7% | [3] 62.9% | [4] 7.3% | [5] 29.4% | [6] 56.9%

CC(C)(C)c1cc2ccc(C(N)=O)cc2c(=O)[nH]1
inactive: [1] -23.7% | [2] -29.8% | [3] -1.65% | [4] 1.2% | [5] -8.8% | [6] -4.95%

Cc1ccc(-n2cc(-c3ccc(Cl)cc3)c3c(=N)n(N)cnc32)cc1
inactive: [1] -12.2% | [2] -14.2% | [3] 49.8% | [4] 26.2% | [5] 16.8% | [6] 47%

CCCCNC(=O)CC
inactive: [1] 3.1% | [2] -11.2% | [3] 3% | [4] 4.85% | [5] 14.9% | [6] -1.95%

O=C1CCCC1C(O)(C(F)(F)F)C(F)(F)F (stereo unspecified)
inactive: [1] -24.8% | [2] -19.9% | [3] -8.05% | [4] 16.6% | [5] -12% | [6] -21.1%

Cc1ccc(S(=O)(=O)N2CCC[C@@H]2C(=O)O[C@@H]2CCC3CC=CC32)cc1 (stereo partly specified)
inactive: [1] 3.65% | [2] -17.3% | [3] 10.2% | [4] -1.8% | [5] -12.3% | [6] -0.1%

CCCCCCCCCCCCCCCCNc1nc(=S)cc(C)[nH]1
inactive: [1] -10.2% | [2] -27.6% | [3] -5.05% | [4] -14.6% | [5] -25% | [6] -10.9%

O=C(COc1ccc(Cl)cc1Cl)Nc1ccc2ccccc2c1
inactive: [1] 49.4% | [2] 46% | [3] 59.4% | [4] 18.9% | [5] 54.5% | [6] 36.7%

CC(=O)c1cc(C)oc1C
inactive: [1] -5.1% | [2] -8.25% | [3] -12.8% | [4] -32.1% | [5] 2.8% | [6] 12.9%

OCCSCc1ccccc1
inactive: [1] 29.6% | [2] 0.3% | [3] -6.1% | [4] 7.2% | [5] -13.7% | [6] -1.3%

Nc1cc(N)nc(S(=O)(=O)O)n1
inactive: [1] -5.75% | [2] -12.9% | [3] -4.7% | [4] -25.9% | [5] 3.6% | [6] -12.9%

C[Si](C)(C)/C(=N/Nc1ccc([N+](=O)[O-])cc1[N+](=O)[O-])c1ccccc1
inactive: [1] -13.2% | [2] 9.9% | [3] -12.9% | [4] -13.6% | [5] -7.9% | [6] -7.15%

NC1=NC(=O)C2(CCCCC2)S1
inactive: [1] -9.6% | [2] -4.8% | [3] -21.2% | [4] -47.6% | [5] -8% | [6] -24.6%

Cn1ncc2c(=S)nc[nH]c21
inactive: [1] -15.2% | [2] -4.9% | [3] -2.5% | [4] -18.2% | [5] 2.65% | [6] -13.8%

O=C(O)C/C(=C\c1ccccc1)C(=O)O
inactive: [1] -3.15% | [2] -25.9% | [3] -17.4% | [4] 4% | [5] -24.2% | [6] -30.9%

O=c1[nH]ncc2ccc([N+](=O)[O-])cc12
inactive: [1] 6.45% | [2] 7.9% | [3] -1.25% | [4] -1.25% | [5] -2.3% | [6] -6.8%

Cc1ccccc1N1C(=O)/C(=C/c2ccc(N(CCC#N)CCC#N)cc2)N=C1c1cc([N+](=O)[O-])ccc1Cl
inactive: [1] 4.65% | [2] 1.7% | [3] 26.1% | [4] 7.1% | [5] -1.7% | [6] 6.2%

O=C(/C(=C\c1ccccc1)c1ccccc1)c1ccccc1
inactive: [1] 25.1% | [2] 32.8% | [3] 26.4% | [4] -75.2% | [5] 28.2% | [6] 21.4%

N#C/C(=C/n1c(=S)sc2ccccc21)c1nc2ccccc2s1
inactive: [1] 11.8% | [2] 14.7% | [3] 49.6% | [4] 24.9% | [5] 23.4% | [6] 30.8%

C(=NCCN=Cc1ccccc1)c1ccccc1
inactive: [1] -10.7% | [2] -6.9% | [3] -21.8% | [4] 3.25% | [5] -11.7% | [6] -8.9%

CCN(CC)CC
inactive: [1] -8.4% | [2] -6.2% | [3] -21.2% | [4] -53.4% | [5] -19% | [6] 19.4%

CC1=C[P+](c2ccccc2)(c2ccccc2)C=C(C)O1
inactive: [1] 8.9% | [2] 3.55% | [3] 12.6% | [4] 0.65% | [5] 4.5% | [6] 4.25%

COC(=O)c1ccc(SCCC(=O)CNc2nc(N)nc(N)c2[N+](=O)[O-])cc1
inactive: [1] 32.1% | [2] -13.3% | [3] 17.6% | [4] 22.3% | [5] -0.2% | [6] 3.15%

C/C(O)=C(\C=NC(=S)c1ccncc1)C(=O)Nc1ccccc1C
inactive: [1] -26.4% | [2] -37.6% | [3] -4.8% | [4] 13.3% | [5] -4.5% | [6] -26.9%

COC(=O)C1(F)C(=O)NC(=O)NC1OC (stereo unspecified)
inactive: [1] 35.5% | [2] 16.6% | [3] 56.4% | [4] 10.3% | [5] 11.7% | [6] 31%

CCCCCCCCCCCCCCCCOC(=O)c1cc([N+](=O)[O-])cc([N+](=O)[O-])c1Sc1ncnc2nc[nH]c12
inactive: [1] -3.8% | [2] -7.8% | [3] 3.5% | [4] -2.35% | [5] -21.2% | [6] -32.2%

CC1=NN(C(=O)CC(=O)Nc2cccc(Cl)c2)C(=O)C1N=Nc1ccc(C(=O)O)cc1 (stereo unspecified)
inactive: [1] -3.25% | [2] 1.35% | [3] 6.1% | [4] -25% | [5] -3.2% | [6] 6.55%

O=C(Oc1ccc([N+](=O)[O-])cc1)C(CSC(c1ccccc1)(c1ccccc1)c1ccccc1)NC(c1ccccc1)(c1ccccc1)c1ccccc1 (stereo unspecified)
inactive: [1] -3.05% | [2] 20.9% | [3] 6.5% | [4] -19.8% | [5] -3.6% | [6] 23.9%

CC1=CC2C(c3ccccc3)Nc3ccccc3N2C1=O (stereo unspecified)
inactive: [1] 32.6% | [2] 8.4% | [3] 10.2% | [4] 8.45% | [5] -8.65% | [6] -6.45%

Cc1cc(OCC(=O)O)c(C)cc1Cl
inactive: [1] -21.6% | [2] -17.1% | [3] -12.5% | [4] -0.25% | [5] -7.5% | [6] -13.6%

CC1=Nn2c(nnc2-c2ccc(Cl)cc2)NC(C)(C)C1
inactive: [1] 25.2% | [2] 5.55% | [3] 7.65% | [4] 7.95% | [5] 39.1% | [6] 26.3%

NC(=O)c1csc(C2OC3COP(=O)(O)OC3C2O)n1 (stereo unspecified)
inactive: [1] -21.1% | [2] -26.2% | [3] -38.6% | [4] -5.65% | [5] -29.1% | [6] -28.9%

S=C1NCCOc2ccccc21
inactive: [1] -8.65% | [2] -13.1% | [3] -2.5% | [4] -8.05% | [5] -10.9% | [6] -4.55%
